697 NFkB inh: inhibitors of the PMA/ionomycin-induced NF-kB reporter in 697 B cells; 697 B-cell NF-kB luciferase reporter, 16 h; inhibition, % at 4 µM; 0.33% of 330,000 active; AID 435022; in the data active means inhibition above about 35%
Mdm2 MdmX PPI: disrupts the human Mdm2-MdmX interaction | 3% of 330,000 active | O15151+Q00987 | AID 485346 | SaOS-2 split-luciferase Mdm2/MdmX complementation, luminescence | inhibition, % at 8 µM;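 active means inhibition of at least 50% at 8 µM in the primary screen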
Shn3 inh set2: reduces Shn3 3'UTR luciferase signal in osteoblasts | Clone20 osteoblast Shn3 3'UTR firefly luciferase, 24 h | inhibition, % at 12.5 µM | 0.52% of 360,000 active | AID 588674;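 active means mean inhibition of at least 75% with every replicate also reaching 75%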;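 further: 0% = median of neutral control wells and 100% = pilot-screen positive control compound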
Gli-Sufu antag: antagonists of Gli-Sufu signaling; Sufu-KO-LIGHT fibroblasts, Gli luciferase reporter luminescence; inhibition, % at 5 µM; 0.74% of 340,000 active; AID 588413;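 active means inhibition above about 55%, limit read from the data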;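 further: 0% = DMSO-treated cells and 100% = wells with medium but no cells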
Jurkat NFkB inh: inhibitors of the PMA/ionomycin-induced NF-kB reporter in Jurkat cells. PMA/ionomycin-induced NF-kB luciferase reporter, luminescence. inhibition, % at 4 µM. 0.53% of 330,000 active; in the data active means inhibition above about 50%
Mdm2 MdmX conf: confirmation of human Mdm2/MdmX interaction inhibitors; Mdm2-MdmX binding, luminescent assay; inhibition, % at 8 µM; shares compounds with Mdm2 MdmX PPI; 55% of 10,000 active; in the data active means inhibition above about 40%
Full FLuc ctr: full-length luciferase inhibition in Mdm2/MdmX counter-screen; shares compounds with Mdm2 MdmX PPI; SaOS-2 full-length luciferase counterscreen, luminescence; inhibition, % at 8 µM; 77% of 6,200 active; AID 504607;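 active means mean inhibition at 8 µM reaching about 37%, which flags the compound as non-specific, limit read from the data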;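 further: p53-null SaOS-2 cells with luciferase driven by a doxycycline-inducible promoter; compound on cells about two nights before reading with doxycycline added after day one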
Gli-Sufu confirm: confirmation of Gli-SUFU pathway antagonists | shares compounds with Gli-Sufu antag | Sufu-KO-LIGHT cells, Gli luciferase reporter, luminescence | inhibition, % at 5 µM | 40% of 2,500 active;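 active means mean inhibition at 5 µM reaching about 45%, limit read from the data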;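 further: plate controls were DMSO-treated cells for no effect and wells lacking cells for full effect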
Gli cytotox: cytotoxic in Gli-SUFU antagonist counter-screen. shares compounds with Gli-Sufu antag. Sufu-KO-LIGHT cells cytotoxicity, ATP luminescence. cytotoxicity, % at 5 µM. 32% of 2,500 active. AID 651994;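 active means mean cytotoxicity at 5 µM above about 25%, limit read from the data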;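 further: cells exposed to compound overnight for roughly 16 to 18 hours; plate controls were DMSO wells with cells for no effect and medium without cells for full effect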
Wnt3a counter: inhibits Wnt3a reporter, counter-screen for Gli-SUFU antagonists; shares compounds with Gli-Sufu antag; Wnt-LIGHT cells, Wnt3a-driven luciferase reporter, luminescence; inhibition, % at 6.25 µM; 20% of 2,500 active; AID 651995;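 active means mean inhibition above about 25%, limit read from the data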
Starred values were filed as active, the others as inactive; · = no result given. In the library only some 3.8% were active in any assay of this set; here they are far more common.

SMILES	697 NFkB inh	Mdm2 MdmX PPI	Shn3 inh set2	Gli-Sufu antag	Jurkat NFkB inh	Gli-Sufu confirm	Gli cytotox	Wnt3a counter	others
CN1/C(=C\C=C2C(=O)NC(=O)NC2=O)C(C)(C)c2ccccc21	-11	6	18	3	-2	·	·	·
C=C1C(=O)O[C@H]2[C@H]1[C@H](OC(=O)CC(=O)O[C@@H]1C[C@@H](C)[C@@H]3C=CC(=O)[C@@]3(C)[C@H]3OC(=O)C(=C)[C@H]13)C[C@@H](C)[C@H]1C=CC(=O)[C@]12C	-76	49	85	52	19	45	35*	-4
COc1ccc(CN2CCN(Cc3ccccc3F)CC2)cc1	9	5	-3	11	0	·	·	·
C[C@]12CCC(=O)C=C1C=CC1C2CC[C@]2(C)C(=O)CCC12 (stereo not given in full)	-5	19	-28	12	-1	·	·	·
C[C@]12CC[C@@H](O)CC1=CC(=O)C1C2CC[C@]2(C)C(=O)CCC12 (stereo not given in full)	2	13	15	7	7	·	·	·
CCNC(=O)NC(=O)C(C)OC(=O)c1c(C)nn(Cc2ccccc2)c1Cl (stereo not given)	-38	-9	8	0	-1	·	·	·
COC(=O)C1=C(c2cccc(C#N)c2)C[C@@H]2CC[C@H]1N2C(=O)NC1CCCCC1	4	-8	-4	1	3	·	·	·
Brc1ccc(-[n+]2c(-c3ccccc3)cc(-c3ccccc3)cc2-c2ccccc2)cc1	-37	87*	90*	56*	41	79*	8	6	Mdm2 MdmX conf=74*;Full FLuc ctr=24
COC(=O)C1=C(c2ccc(-c3ccccc3)c(F)c2)C[C@@H]2CC[C@H]1N2C(=O)N1CCCCC1	32	13	73	37	24	·	·	·
COCCNC(=O)CN1C(=O)C(C)N=C(c2ccccc2)c2cc(Cl)ccc21 (stereo not given)	4	18	4	3	-10	·	·	·
CCCCCn1c(=O)c(C(=O)Nc2nc(CC(=O)OCC)cs2)c(O)c2ccccc21	-16	3	77	20	12	·	·	·
O=C(NC(=O)N1CCC2(CC1)OCCO2)c1ccc(Cl)cc1	14	-7	3	65*	0	18	22	-7
CC1CCOC(=O)C=CC=CC(=O)OC2CC3OC4C5OC5(C)C(O)CC4(COC(=O)C1O)C2(C)C31CO1 (stereo not given)	·	·	97*	91*	·	93*	77*	103*
C=C1[C@@H](C)[C@H]2[C@H](Cc3ccccc3)NC(=O)[C@]23OC(=O)/C=C/[C@H](O)CCC[C@@H](C)C/C=C/[C@H]3[C@@H]1O	12	82*	73	57*	19	36	46*	58*	Mdm2 MdmX conf=71*;Full FLuc ctr=53*
COc1ccccc1N1CCN(Cc2ccc(Br)s2)CC1	14	11	8	58*	3	13	5	-16
C=CCn1cc(C=C2C(=O)NC(=O)NC2=O)c2ccccc21	-3	17	-32	-5	15	·	·	·
CC(C)(C)n1cccc1/C=C1\C(=O)NC(=O)N(c2ccccc2)C1=O	-6	0	-36	-5	11	·	·	·
Cc1cccc(N2C(=O)NC(=O)/C(=C\c3cccn3-c3ccc(Cl)cc3)C2=O)c1	25	73*	40	16	22	·	·	·	Mdm2 MdmX conf=40;Full FLuc ctr=69*
CCOC(=O)c1c(-n2c(C)cc(/C=C3\C(=O)NC(=O)N(C)C3=O)c2C)sc2c1CCCC2	-7	11	7	14	-3	·	·	·
CCOC(=O)C1(c2ccccc2)CCN(CCC(=O)Nc2ccc(OC)cc2)CC1	·	·	-1	·	·	·	·	·
C#CCNc1ccncc1S(=O)(=O)NC(=O)NC(C)C	-3	11	2	57*	-22	11	-6	5
CC(=O)c1c(C)n(Cc2ccccc2Cl)c2ccc(O)cc12	-8	52*	-2	-6	-8	·	·	·	Mdm2 MdmX conf=38;Full FLuc ctr=110*
COC(=O)C(O)(c1ccc(N(C)C(=O)c2cccs2)cc1)C(F)(F)F (stereo not given)	-22	22	27	10	1	·	·	·
CN1C(=O)C(=Cc2ccccc2Oc2ccc(Cl)cc2)C(=O)N(C)C1=O	11	19	2	52	1	27	5	10
CCCCn1nnnc1C(c1ccccc1)N1CCC2(CC1)C(=O)NCN2c1ccccc1 (stereo not given)	·	·	0	·	·	·	·	·
SMILES	697 NFkB inh	Mdm2 MdmX PPI	Shn3 inh set2	Gli-Sufu antag	Jurkat NFkB inh	Gli-Sufu confirm	Gli cytotox	Wnt3a counter	others
CCOC(=O)c1ccc(NC(=O)N2C[C@@H]3C[C@@H](C2)c2cccc(=O)n2C3)cc1	8	-17	16	0	-1	·	·	·
COc1cc(C2c3cc4c(c(O)c3CC3COC(=O)C32)OCO4)cc(OC)c1OC (stereo not given)	·	·	-1	62*	·	57*	64*	-16
COc1ccc(CC2C(=O)NC(C)C(=O)N(C)C3C(=O)N(C)C(Cc4ccc(O)c(c4)Oc4ccc(cc4)C3O)C(=O)NC(C)C(=O)NC(C)C(=O)N2C)cc1 (stereo not given)	·	·	·	93*	·	96*	87*	105*
C[N+]1=C(/C=C/Nc2ccccc2)C(C)(C)c2ccccc21	-10	1	52	63*	1	66*	26*	12
C[C@H]1CC[C@@H]2[C@@H](C)[C@H]3[C@H](C[C@H]4[C@@H]5CC=C6C[C@@H](O[C@@H]7O[C@H](CO)[C@H](O)[C@H](O[C@@H]8O[C@H](CO)[C@@H](O)[C@H](O)[C@H]8O)[C@H]7O[C@@H]7O[C@@H](C)[C@H](O)[C@@H](O)[C@H]7O)CC[C@]6(C)[C@H]5CC[C@]34C)N2C1	-4	60*	7	-9	-2	·	·	·	Mdm2 MdmX conf=-11
CC1CC(C)CN(CC(=O)c2ccc(OC(F)F)cc2)C1 (stereo not given)	-19	-8	-18	3	0	·	·	·
Oc1ccccc1-[n+]1c(-c2ccccc2)cc(-c2ccccc2)cc1-c1ccccc1	-15	42	-13	24	20	·	·	·
Cc1cc(/C=C2\C(=O)NC(=O)N(c3ccc(Cl)cc3)C2=O)c(C)n1-c1sc2c(c1C#N)CCCC2	-8	37	22	53	-2	55*	47*	-39

Screens: PubChem, several laboratories
